# Measurements from ChEMBL document CHEMBL3988442, “University of Dundee, Small-Polar-MMV Screening Library” (2021).
# Molecular target: T1, Arginase-2, mitochondrial (Homo sapiens) (UniProt P78540)
# T1 sequence (whole entry): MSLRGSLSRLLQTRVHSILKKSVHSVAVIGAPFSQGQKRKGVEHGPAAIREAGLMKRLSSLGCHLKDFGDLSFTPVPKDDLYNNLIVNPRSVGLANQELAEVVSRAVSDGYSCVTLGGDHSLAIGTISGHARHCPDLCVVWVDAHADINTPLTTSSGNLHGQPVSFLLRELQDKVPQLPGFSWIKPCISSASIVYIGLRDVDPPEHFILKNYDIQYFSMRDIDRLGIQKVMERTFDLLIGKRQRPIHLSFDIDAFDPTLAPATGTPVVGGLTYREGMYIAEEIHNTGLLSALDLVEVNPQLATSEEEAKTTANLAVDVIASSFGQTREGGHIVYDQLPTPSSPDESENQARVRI
# Assay: in vitro enzyme assay to detect the production of urea directly proportional to the activity of Arginase II
# Assay type: functional
# Design: scale not given: in the data most compounds retested in dose-response had high values
# Settings: 33.3 µM
row,SMILES,Percent Effect
1,Cc1cccc(CN2C(=O)CCC23CCN(Cc2cccn2C)CC3)n1,0.457%
2,CCC(=O)N1CCCC1c1nccnc1Nc1nc(C)cc(C)n1 (stereo not drawn),2.21%
3,CNc1cncc(C2CCCN2Cc2c[nH]cn2)n1 (stereo not drawn),2.21%
4,Cc1cc(C)n(CC2CN(Cc3nc(-c4ccco4)no3)CCO2)n1 (stereo not drawn),1.43%
5,CCCc1nc(C)c(C(=O)NCCN2CCN(CC)CC2)s1,-2.25%
6,Fc1cnc(N2CCOCC3(CCCN(c4nncs4)C3)C2)nc1 (stereo not drawn),-5.26%
7,O=C(c1ccccn1)N1Cc2nccn2CC(CN2CCOCC2)C1 (stereo not drawn),5.67%
8,COC(=O)c1cccn1C1CCN(Cc2ccccc2)CC1,-10.9%
9,CCOC1CCCN(C(=O)c2sccc2-n2cnnn2)C1 (stereo not drawn),-1.23%
10,CN(C)CC1CN(Cc2coc(-c3ccccc3Cl)n2)CCO1 (stereo not drawn),2.66%
11,CCc1cc(O)nc(C2CCCN2C(=O)c2cccnc2)n1 (stereo not drawn),3.1%
12,CC(Cn1cccn1)NC(=O)Cc1cccs1 (stereo not drawn),3.99%
13,COc1ccc(F)cc1C(=O)N(C)Cc1cc(C)on1,-0.41%
14,CNc1cc(N2CCCC2CNCc2cnc(C)cn2)ncn1 (stereo not drawn),6.15%
15,CN(Cc1ccco1)[C@@H]1CN(Cc2ccc(F)cc2)C[C@@H]2CCCO[C@@H]21,-6.48%
16,CC(C)(O)CN1CCN(C(=O)c2cccnc2O)CC1,2.46%
17,O=C(N1CCCC1)N1CCC2(CCCN(CCOc3ccccc3)C2)C1 (stereo not drawn),-1.37%
18,CC(C(=O)N1CCCC1)N1CCC(c2nccn2Cc2cscn2)CC1 (stereo not drawn),5.94%
19,Cc1ccc(NC2CCN(C(=O)c3cccc4ncccc34)CC2)nn1,3.99%
20,COc1cc(CNCc2ccc(NC(=O)NC(C)C)cc2)cc(OC)c1,10.4%

row,SMILES,Percent Effect
1,O=C(c1cnco1)N1CCCC(Cc2nccs2)C1 (stereo not drawn),4.87%
2,CCS(=O)(=O)N(C)CC(=O)Nc1ccc(Br)cn1,-0.444%
3,Cn1cc(NC(=O)N2CCC(c3ccccc3)CC2)ccc1=O,9.43%
4,Cc1ncc(S(C)(=O)=O)c(C2CCCNC2)n1 (stereo not drawn),1.75%
5,COC(=O)COc1cccc(NS(=O)(=O)c2cc(C(=O)O)cs2)c1,-2.87%
6,CC(C)c1cc(N2CCN(c3ccc(O)cc3)CC2)n2nccc2n1,5.25%
7,CC(=O)NC1CCCN(C(=O)NCc2cccnc2-n2cccn2)C1 (stereo not drawn),6.21%
8,Cc1noc(C)c1CN(C)C(=O)NC1CCN(c2ncccn2)CC1,-0.82%
9,FC(F)(F)Cn1ccnc1CN1CCCC1c1noc(C2CC2)n1 (stereo not drawn),-4.43%
10,NC[C@H]1CC[C@H](C(NC(=O)c2ccccc2)c2ccccn2)CC1 (stereo partly drawn),-2.21%
11,CCc1nc(C2CCCN2C(=O)CCCn2cccn2)no1 (stereo not drawn),8.4%
12,CN(C)CC1CN(Cc2nnc(-c3ccccc3Cl)o2)CCO1 (stereo not drawn),1.77%
13,c1csc(-c2nc(CN3CCn4c(nnc4C4CC4)C3)co2)c1,2.66%
14,CCNC(=O)[C@@H]1C[C@H](NC(=O)Cc2ccsc2)CN1Cc1ccc(C)o1,14.3%
15,CCOc1ncccc1NC(=O)NC1CCCN(c2ncccn2)C1 (stereo not drawn),-8.4%
16,CC(=O)N1CCCC1c1csc(Nc2cnccn2)n1 (stereo not drawn),2.21%
17,CCOC1COC2(CCN(S(=O)(=O)c3cccc(F)c3)CC2)C1 (stereo not drawn),6.07%
18,O=c1c2ccccc2nc2n1C(CSc1ccc(Cl)cc1Cl)CN2 (stereo not drawn),5.94%
19,c1ccc(OC2CCCC2)c(CNC2CCc3ncnn3C2)c1 (stereo not drawn),2.87%

# Molecular target: T2, Proteasome subunit beta (Trypanosoma cruzi) (UniProt O96673)
# T2 sequence (whole entry): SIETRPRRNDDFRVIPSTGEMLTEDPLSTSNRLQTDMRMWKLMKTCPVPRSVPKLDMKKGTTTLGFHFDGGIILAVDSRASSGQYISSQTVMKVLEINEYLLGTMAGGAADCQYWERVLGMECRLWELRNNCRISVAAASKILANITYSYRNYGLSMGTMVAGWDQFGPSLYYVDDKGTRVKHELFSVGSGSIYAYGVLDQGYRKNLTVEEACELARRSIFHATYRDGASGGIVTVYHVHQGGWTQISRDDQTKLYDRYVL
# Assay: Trypanosoma cruzi proteasome chymotrypsin-like activity (TcProtChymo) assay.
# Assay type: functional
# Design: scale not given: in the data most compounds retested in dose-response had high values
# Settings: 9.37 µM
row,SMILES,Percent Effect
1,Cc1cccc(CN2C(=O)CCC23CCN(Cc2cccn2C)CC3)n1,16.9%
2,CCC(=O)N1CCCC1c1nccnc1Nc1nc(C)cc(C)n1 (stereo not drawn),15.8%
3,CNc1cncc(C2CCCN2Cc2c[nH]cn2)n1 (stereo not drawn),7.88%
4,Cc1cc(C)n(CC2CN(Cc3nc(-c4ccco4)no3)CCO2)n1 (stereo not drawn),8.25%
5,CCCc1nc(C)c(C(=O)NCCN2CCN(CC)CC2)s1,-1.23%
6,Fc1cnc(N2CCOCC3(CCCN(c4nncs4)C3)C2)nc1 (stereo not drawn),10.5%
7,O=C(c1ccccn1)N1Cc2nccn2CC(CN2CCOCC2)C1 (stereo not drawn),8.56%
8,COC(=O)c1cccn1C1CCN(Cc2ccccc2)CC1,6.49%
9,CCOC1CCCN(C(=O)c2sccc2-n2cnnn2)C1 (stereo not drawn),13.1%
10,CN(C)CC1CN(Cc2coc(-c3ccccc3Cl)n2)CCO1 (stereo not drawn),10.6%
11,CCc1cc(O)nc(C2CCCN2C(=O)c2cccnc2)n1 (stereo not drawn),15.1%
12,CC(Cn1cccn1)NC(=O)Cc1cccs1 (stereo not drawn),6.36%
13,COc1ccc(F)cc1C(=O)N(C)Cc1cc(C)on1,14.1%
14,CNc1cc(N2CCCC2CNCc2cnc(C)cn2)ncn1 (stereo not drawn),2.47%
15,CN(Cc1ccco1)[C@@H]1CN(Cc2ccc(F)cc2)C[C@@H]2CCCO[C@@H]21,15.4%
16,CC(C)(O)CN1CCN(C(=O)c2cccnc2O)CC1,9.13%
17,O=C(N1CCCC1)N1CCC2(CCCN(CCOc3ccccc3)C2)C1 (stereo not drawn),12.3%
18,CC(C(=O)N1CCCC1)N1CCC(c2nccn2Cc2cscn2)CC1 (stereo not drawn),13%
19,Cc1ccc(NC2CCN(C(=O)c3cccc4ncccc34)CC2)nn1,-1.61%
20,COc1cc(CNCc2ccc(NC(=O)NC(C)C)cc2)cc(OC)c1,16.1%

row,SMILES,Percent Effect
1,O=C(c1cnco1)N1CCCC(Cc2nccs2)C1 (stereo not drawn),19.1%
2,CCS(=O)(=O)N(C)CC(=O)Nc1ccc(Br)cn1,18.2%
3,Cn1cc(NC(=O)N2CCC(c3ccccc3)CC2)ccc1=O,2.3%
4,Cc1ncc(S(C)(=O)=O)c(C2CCCNC2)n1 (stereo not drawn),8.39%
5,COC(=O)COc1cccc(NS(=O)(=O)c2cc(C(=O)O)cs2)c1,17.5%
6,CC(C)c1cc(N2CCN(c3ccc(O)cc3)CC2)n2nccc2n1,19.7%
7,CC(=O)NC1CCCN(C(=O)NCc2cccnc2-n2cccn2)C1 (stereo not drawn),11.4%
8,Cc1noc(C)c1CN(C)C(=O)NC1CCN(c2ncccn2)CC1,9.64%
9,FC(F)(F)Cn1ccnc1CN1CCCC1c1noc(C2CC2)n1 (stereo not drawn),15.7%
10,NC[C@H]1CC[C@H](C(NC(=O)c2ccccc2)c2ccccn2)CC1 (stereo partly drawn),13.3%
11,CCc1nc(C2CCCN2C(=O)CCCn2cccn2)no1 (stereo not drawn),8.25%
12,CN(C)CC1CN(Cc2nnc(-c3ccccc3Cl)o2)CCO1 (stereo not drawn),15.7%
13,c1csc(-c2nc(CN3CCn4c(nnc4C4CC4)C3)co2)c1,9.58%
14,CCNC(=O)[C@@H]1C[C@H](NC(=O)Cc2ccsc2)CN1Cc1ccc(C)o1,20.9%
15,CCOc1ncccc1NC(=O)NC1CCCN(c2ncccn2)C1 (stereo not drawn),13.3%
16,CC(=O)N1CCCC1c1csc(Nc2cnccn2)n1 (stereo not drawn),11.8%
17,CCOC1COC2(CCN(S(=O)(=O)c3cccc(F)c3)CC2)C1 (stereo not drawn),19.9%
18,O=c1c2ccccc2nc2n1C(CSc1ccc(Cl)cc1Cl)CN2 (stereo not drawn),13.3%
19,c1ccc(OC2CCCC2)c(CNC2CCc3ncnn3C2)c1 (stereo not drawn),20.7%
